According to PubChem BioAssay AID1159580 (chemical genetic matrix, 2015):
Values joined by “and” are separate entries in the source; they are usually repeats but may differ in a detail not shown here. Identical values can stand only once. The whole screen tested about 5,500 compounds, of which about 2,000 (36%) were called active. Not shown: some 18% with an inconclusive outcome. No stated cut-off is given here; in the data, active means normalized growth mostly below about 0.91 (no sharp cut-off); inconclusive means no clear call, values can overlap the other calls; inactive means mostly above about 0.92. Some of the results follow.

Experiment: chemical genetic growth profiling, strain panel (AID 1159580);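 further: tested at 20 µM; growth read once vehicle control cultures reached saturation at 30 °C; 1 = growth at the plate median or of vehicle wells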
Conditions: S. cerevisiae deletion strains, growth OD

Measured: normalized growth

NC(=O)c1ccc([N+](=O)[O-])cc1Cl
inactive: locus YAL013W, strain DEP1, stronger effect = lower value 0.983 | locus YAL021C, strain ccr4, stronger effect = lower value 0.97 | locus YAL026C, strain drs2, stronger effect = lower value 0.968 | locus YAL030W, strain snc1, stronger effect = lower value 0.997 | locus YBL061C, strain skt5, stronger effect = lower value 0.983 | locus YBR009C, strain hhf1, stronger effect = lower value 0.953 | locus YBR021W, strain FUR4, stronger effect = lower value 1.02 | locus YBR023C, strain chs3, stronger effect = lower value 0.985 | locus YBR171W, strain sec66, stronger effect = lower value 0.981 | locus YBR229C, strain ROT2, stronger effect = lower value 0.95 | locus YBR231C, strain swc5, stronger effect = lower value 1.01 | locus YBR279W, strain paf1, stronger effect = lower value 0.988 | locus YCL011C, strain gbp2, stronger effect = lower value 0.929 | locus YCL016C, strain dcc1, stronger effect = lower value 0.951 | locus YCL029C, strain bik1, stronger effect = lower value 0.977 | locus YCL069W, strain vba3, stronger effect = lower value 0.984 | locus YCR088W, strain abp1, stronger effect = lower value 0.994 | locus YDL005C, strain med2, stronger effect = lower value 0.985 | locus YDL035C, strain GPR1, stronger effect = lower value 0.98 | locus YDL040C, strain nat1, stronger effect = lower value 0.992 | locus YDL074C, strain BRE1, stronger effect = lower value 0.956 | locus YDL101C, strain DUN1, stronger effect = lower value 0.943 | locus YDL134C, strain PPH21, stronger effect = lower value 0.982 | locus YDL185W, strain tfp1, stronger effect = lower value 0.981 | locus YDL192W, strain arf1, stronger effect = lower value 0.982 | locus YDR001C, strain nth1, stronger effect = lower value 0.965 | locus YDR069C, strain doa4, stronger effect = lower value 0.971 | locus YDR101C, strain arx1, stronger effect = lower value 0.991 | locus YDR137W, strain rgp1, stronger effect = lower value 0.929 | locus YDR150W, strain NUM1, stronger effect = lower value 0.965 | locus YDR159W, strain sac3, stronger effect = lower value 0.931 | locus YDR162C, strain NBP2, stronger effect = lower value 0.945 | locus YDR195W, strain ref2 1.02 | locus YDR297W, strain sur2, stronger effect = lower value 0.978 | locus YDR318W, strain mcm21, stronger effect = lower value 0.995 | locus YDR334W, strain swr1, stronger effect = lower value 0.979 | locus YDR335W, strain msn5, stronger effect = lower value 0.981 | locus YDR388W, stronger effect = lower value 0.984 | locus YDR392W, strain spt3, stronger effect = lower value 0.942 | locus YDR502C, strain sam2, stronger effect = lower value 0.973 | locus YEL003W, strain gim4, stronger effect = lower value 1.01 | locus YEL037C, strain rad23, stronger effect = lower value 0.983 | locus YEL061C, strain CIN8 (second series), stronger effect = lower value 0.979 | locus YEL061C, strain CIN8, stronger effect = lower value 0.976 | locus YER015W, strain faa2, stronger effect = lower value 0.988 | locus YER016W, strain bim1, stronger effect = lower value 0.969 | locus YER110C, stronger effect = lower value 0.978 | locus YER111C, strain swi4, stronger effect = lower value 0.988 | locus YER155C, strain BEM2 (second series), stronger effect = lower value 1.05 | locus YER155C, strain BEM2, stronger effect = lower value 0.984 | locus YER167W, strain BCK2, stronger effect = lower value 0.978 | locus YFR010W, strain ubp6, stronger effect = lower value 0.975 | locus YGL078C, strain dbp3, stronger effect = lower value 0.965 | locus YGL086W, strain mad1, stronger effect = lower value 0.998 | locus YGL167C, strain pmr1, stronger effect = lower value 0.978 | locus YGL173C, strain kem1, stronger effect = lower value 0.99 | locus YGL227W, strain vid30, stronger effect = lower value 0.991 | locus YGL240W, strain doc1, stronger effect = lower value 0.995 | locus YGL248W, strain PDE1, stronger effect = lower value 0.973 | locus YGL253W, strain hxk2, stronger effect = lower value 0.971 | locus YGR078C, strain PAC10, stronger effect = lower value 0.979 | locus YGR135W, strain pre9, stronger effect = lower value 0.971 | locus YGR229C, strain SMI1, stronger effect = lower value 0.974 | locus YGR252W, strain gcn5, stronger effect = lower value 1 | locus YHR013C, strain ard1, stronger effect = lower value 0.936 | locus YHR027C, strain rpn1, stronger effect = lower value 0.968 | locus YHR030C, strain SLT2, stronger effect = lower value 0.985 and 0.977 | locus YHR079C, strain IRE1 (second series), stronger effect = lower value 0.977 | locus YHR079C, strain IRE1, stronger effect = lower value 0.974 | locus YHR094C, strain hxt1, stronger effect = lower value 0.989 | locus YHR129C, strain ARP1, stronger effect = lower value 0.997 | locus YHR142W, strain chs7, stronger effect = lower value 0.982 | locus YHR200W, strain rpn10, stronger effect = lower value 0.981 | locus YIL066C, strain RNR3, stronger effect = lower value 0.976 | locus YIL073C, strain SPO22, stronger effect = lower value 0.95 | locus YIL125W, strain kgd1, stronger effect = lower value 0.989 | locus YIR030C, strain dcg1, stronger effect = lower value 0.972 | locus YJL092W, strain hpr5, stronger effect = lower value 0.988 | locus YJL095W, strain BCK1 (second series), stronger effect = lower value 0.969 | locus YJL095W, strain BCK1, stronger effect = lower value 0.995 and 0.957 | locus YJL115W, strain asf1, stronger effect = lower value 0.986 | locus YJL129C, strain trk1, stronger effect = lower value 1.02 | locus YJL134W, strain LCB3, stronger effect = lower value 0.975 | locus YJL154C, strain vps35, stronger effect = lower value 0.98 | locus YJL164C, strain tpk1, stronger effect = lower value 0.933 | locus YJL166W, strain qcr8, stronger effect = lower value 1.01 | locus YJL168C, strain set2, stronger effect = lower value 0.982 | locus YJL187C, strain SWE1 (second series), stronger effect = lower value 0.972 | locus YJR043C, strain POL32, stronger effect = lower value 0.993 | locus YJR066W, strain TOR1, stronger effect = lower value 0.944 | locus YJR075W, strain HOC1, stronger effect = lower value 0.969
